Bioassay records: PubChem, several laboratories
Sampled rows, rich in hits. Any-hit rate of the full collection: about 0.5%.
Tat transport: E. coli Tat transport inhibition; E. coli MC4100 TorA-mCherry Tat export, fluorescence; inhibition, % at 10 µM; 340,000 compounds, 0.036% hits;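 active means mean replicate inhibition at least 50% and at least half of replicates individually reaching 50%; inconclusive means only one of the two criteria met; inactive means neither criterion met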;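 further: exported cargo escapes ClpAP degradation while cytoplasmic cargo is degraded and loses fluorescence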
AddAB inh: less growth of phage-infected E. coli with AddAB; 330,000 compounds, 0.29% hits; inhibition, % at 11.9 µM; E. coli expressing H. pylori AddAB, absorbance growth; in the data active means inhibition above about 12%
E coli growth-1: counter-screen for AddAB inhibitors: E. coli growth inhibition | E. coli V3065 growth, OD600 absorbance, 18 h | inhibition, % at 11.9 µM | 330,000 compounds, 0.27% hits | AID 449728;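 active means inhibition above the campaign's mean inhibition across all tested compounds plus 3 SD, cut at about 9.9% in these data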;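 further: uninfected addAB+ strain grown without phage in ampicillin broth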
E coli growth-2: inhibitors of Escherichia coli growth. OD600, 23 h; active compounds read low. OD600 absorbance (no concentration beside the values). 330,000 compounds, 0.21% hits;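 active means OD600 absorbance below the run mean of sample wells minus 3.6 SD, in any replicate, cut at about 0.56 in these data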
phage Ecoli inh: E. coli growth loss with phage present; growth absorbance; inhibition, % at 11.9 µM; 360,000 compounds, 0.26% hits; AID 651602; in the data active means inhibition above about 11%
RecBCD conf: growth loss of phage-infected V66 E. coli, RecBCD confirmation screen | shares compounds with phage Ecoli inh | inhibition, % at 11.9 µM | E. coli V66 + T4 2- phage, growth OD | 890 compounds, 45% hits;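 active means mean inhibition over triplicates exceeding the hit threshold derived in the original primary screen, cut at about 11% in these data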
Ecoli viability: bacterial viability inhibition counter-screen for RecBCD | E. coli viability, absorbance (OD) growth | 890 compounds, 29% hits | inhibition, % at 11.9 µM | shares compounds with phage Ecoli inh | AID 651983; in the data active means inhibition above about 20%;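 further: E. coli strain V66 grown with compound alone and no phage infection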
AddAB phage OD: growth loss of phage-infected AddAB E. coli, RecBCD counter-screen. shares compounds with phage Ecoli inh. E. coli expressing H. pylori AddAB + T4 phage, OD growth; gene 2 mutant T4, recBCD-deleted host. inhibition, % at 11.9 µM. 890 compounds, 45% hits. AID 651984;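 active means mean inhibition above the solvent-only control wells' mean plus 3 SD, cut at about 22% in these data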;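 further: higher means less bacterial growth from phage killing when AddAB is blocked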
Of the large screens only hits and unclear results are named; the others gave an inactive call (follow-up assays come after a bar, where shown).

O=S(=O)(Nc1ncccn1)c1ccc(NC(=S)Nc2ccc(Cl)cc2)cc1	phage Ecoli inh 11 (no result: E coli growth-2) | RecBCD conf inactive | Ecoli viability inactive | AddAB phage OD inactive
Cc1cccc(OCC(=O)NN=Cc2cn(C)c3ccccc23)c1	none (no result: Tat transport, AddAB inh, E coli growth-1, phage Ecoli inh)
CCC(=O)Nc1sc(Cc2ccc3c(c2)OCO3)c(C)c1C(N)=O	none
COc1ccc(NN=C2CCCCC2=O)cc1	none (no result: Tat transport, AddAB inh, E coli growth-1, phage Ecoli inh)
FC(F)(F)c1cccc(NC(=S)NCC2COc3ccccc3O2)c1 (stereo not drawn)	phage Ecoli inh 12 | RecBCD conf inactive | Ecoli viability inactive | AddAB phage OD inactive
Cn1ccsc1=NC(=O)c1ccc([N+](=O)[O-])o1	AddAB inh 99, E coli growth-1 99, E coli growth-2 0.062, phage Ecoli inh 100 | RecBCD conf 99 | Ecoli viability 101 | AddAB phage OD 101
CC(=O)N1N=C(c2cccc(O)c2)CC1c1cccs1 (stereo not drawn)	phage Ecoli inh 11 (no result: AddAB inh, E coli growth-1) | RecBCD conf inactive | Ecoli viability inactive | AddAB phage OD inactive
O=C(N/N=C/c1sc2ccccc2c1O)c1cccc2ccccc12	phage Ecoli inh 13 (no result: E coli growth-2) | RecBCD conf inactive | Ecoli viability inactive | AddAB phage OD inactive
O=C(NNC(=S)NC(=O)c1ccccc1)c1ccc([N+](=O)[O-])cc1	none
CCCCC=CC(NC(=O)c1ccc(C(=O)OC)cc1)c1ccccc1 (stereo not drawn)	none (no result: Tat transport, AddAB inh, E coli growth-1, phage Ecoli inh)
Cc1ccc(S(=O)(=O)N2C(c3ccc(Cl)c(Cl)c3)CC=C(C(=O)O)C2c2ccccc2)cc1 (stereo not drawn)	none (no result: Tat transport, AddAB inh, E coli growth-1, phage Ecoli inh)
C[C@]12CCC(=O)C=C1CCC1C2C(O)C[C@@]2(C)C1CC[C@]2(O)C(=O)COC(=O)CCC(=O)O (stereo partly drawn)	none (no result: Tat transport, AddAB inh, E coli growth-1, phage Ecoli inh)
NCC[C@H](O)C(=O)N[C@@H]1C[C@H](N)[C@@H](O[C@H]2O[C@H](CN)[C@@H](O)[C@H](O)[C@H]2O)[C@H](O)[C@H]1O[C@H]1O[C@H](CO)[C@@H](O)[C@H](N)[C@H]1O	Tat transport 126, phage Ecoli inh 100 (no result: AddAB inh, E coli growth-1, E coli growth-2) | RecBCD conf 100 | Ecoli viability 100 | AddAB phage OD 101
O=C(NC(=O)c1c(F)cccc1F)ON=C1CCCc2occc21	none (no result: Tat transport, AddAB inh, E coli growth-1, phage Ecoli inh)
Cc1cc(C(=O)N2C(C)CCCC2C)no1 (stereo not drawn)	none
CNC(CC(C)C)C(=O)NC1C(=O)NC(CC(N)=O)C(=O)NC2C(=O)NC3C(=O)NC(C(=O)NC(C(=O)O)c4cc(O)cc(O)c4-c4cc3ccc4O)C(O)c3ccc(c(Cl)c3)Oc3cc2cc(c3OC2OC(CO)C(O)C(O)C2OC2CC(C)(N)C(O)C(C)O2)Oc2ccc(cc2Cl)C1O (stereo not drawn)	phage Ecoli inh 11 (no result: E coli growth-2) | RecBCD conf inactive | Ecoli viability inactive | AddAB phage OD inactive
O=C1c2ccccc2C(=O)c2c1ccc(O)c2O	phage Ecoli inh 15.0 (no result: AddAB inh, E coli growth-1, E coli growth-2) | RecBCD conf inactive | Ecoli viability inactive | AddAB phage OD inactive
CN1CCN(C(=O)C2=CC(c3ccc(Br)cc3)CC(OCc3ccc(CO)cc3)O2)CC1 (stereo not drawn)	none (no result: Tat transport, AddAB inh, E coli growth-1, phage Ecoli inh)
O=C(N/N=C/c1c(O)n(Cc2ccccc2)c(=O)c2ccccc12)c1cccnc1	E coli growth-1 11, phage Ecoli inh 15 | RecBCD conf inactive | Ecoli viability inactive | AddAB phage OD inactive
FC(F)(F)c1cccc(NC(=S)NCc2ccccc2)c1	phage Ecoli inh 12 | RecBCD conf inactive | Ecoli viability inactive | AddAB phage OD inactive
Nc1ncn(C2CC(O)C(CO)O2)c(=O)n1 (stereo not drawn)	none (no result: Tat transport, AddAB inh, E coli growth-1, phage Ecoli inh)
FC(F)(F)c1cccc(NC(=S)NCc2ccc(Cl)cc2)c1	phage Ecoli inh 13 | RecBCD conf inactive | Ecoli viability inactive | AddAB phage OD inactive
O=C(NCCc1ccc(F)cc1)Nc1ccc([N+](=O)[O-])cc1	none (no result: AddAB inh, E coli growth-1)
Nc1ccc(Cn2ccc3c4c(N)nc(N)nc4ccc32)cc1	phage Ecoli inh 99.8 (no result: AddAB inh, E coli growth-1, E coli growth-2) | RecBCD conf 103.2 | Ecoli viability 104.5 | AddAB phage OD 104.9
COc1cc(C=NNc2ccc(Cl)nn2)cc(OC)c1O	none (no result: Tat transport, AddAB inh, E coli growth-1, phage Ecoli inh)
Cc1cc(=O)[nH]c(N=N/C(=N/Nc2ccccc2C)c2ccccc2)n1	none (no result: E coli growth-2)
Oc1ccc(/C=N/N=C(c2ccccc2)c2ccccc2)c(O)c1O	phage Ecoli inh 14.2 (no result: E coli growth-2) | RecBCD conf inactive | Ecoli viability inactive | AddAB phage OD inactive
C[n+]1ccccc1/C=C1\Sc2ccccc2N1CCO	none
O=C(Nc1ccccc1)C1=CC(c2ccc3c(c2)OCO3)CC(OCCCCO)O1 (stereo not drawn)	none (no result: Tat transport, AddAB inh, E coli growth-1, phage Ecoli inh)
Oc1ccc(C=NNC(=S)Nc2ccccc2)nc1	phage Ecoli inh 22 (no result: Tat transport, AddAB inh, E coli growth-1, E coli growth-2) | RecBCD conf 22 | Ecoli viability 27 | AddAB phage OD 32
Cc1ccc(NC(=S)Nc2ccc(OC(F)F)c(Cl)c2)cc1F	phage Ecoli inh 11 | RecBCD conf inactive | Ecoli viability inactive | AddAB phage OD inactive
COc1cc(C=NNc2nc3ccccc3s2)cc([N+](=O)[O-])c1O	none (no result: Tat transport, AddAB inh, E coli growth-1, phage Ecoli inh)
Nc1nonc1-n1nnc(C(=O)N/N=C/c2cc(Br)ccc2O)c1CNc1ccccc1	phage Ecoli inh 12 (no result: E coli growth-2) | RecBCD conf inactive | Ecoli viability inactive | AddAB phage OD inactive
O=C(COc1ccccc1)NC1C(=O)N2C(C(=O)O)=C(Cl)CSC12 (stereo not drawn)	none
Cc1cccc(NC(=O)c2ccc([N+](=O)[O-])o2)c1C	none
O=C(O)C=Cc1ccc(S(=O)(=O)NCc2ccco2)cc1	none (no result: Tat transport, AddAB inh, E coli growth-1, phage Ecoli inh)
CCOC(=O)c1sc(NC(=O)Nc2ccccc2Cl)cc1C	none
CCOC(=O)c1csc(N)n1	none
O=C(C1=CC(c2ccc(Br)cc2)CC(OCc2ccc(CO)cc2)O1)N1CCN(Cc2ccc3c(c2)OCO3)CC1 (stereo not drawn)	none (no result: Tat transport, AddAB inh, E coli growth-1, phage Ecoli inh)
O=S(=O)(Nc1ncccn1)c1ccc(NC(=S)Nc2ccccc2Cl)cc1	phage Ecoli inh 11.2 (no result: E coli growth-2) | RecBCD conf inactive | Ecoli viability inactive | AddAB phage OD inactive
CC(=NNc1nc2ccccc2o1)c1cc2ccccc2cn1	phage Ecoli inh 12 (no result: AddAB inh, E coli growth-1, E coli growth-2) | RecBCD conf inactive | Ecoli viability inactive | AddAB phage OD inactive
O=S1(=O)CCOCC(Cc2ccccc2)N1Cc1ccc(Cl)cc1 (stereo not drawn)	none (no result: Tat transport, AddAB inh, E coli growth-1, phage Ecoli inh)
Oc1ccccc1C=NNC(=S)NN=Cc1ccccc1O	phage Ecoli inh 12.7 (no result: AddAB inh, E coli growth-1) | RecBCD conf 12.9 | Ecoli viability inactive | AddAB phage OD 37.6
O=C(NCc1ccc2c(c1)CCO2)Nc1cccc(C(F)(F)F)c1	phage Ecoli inh 11 | RecBCD conf inactive | Ecoli viability inactive | AddAB phage OD inactive
